Measurements as given in PubChem BioAssay (EPA / NIEHS).
Records with an inconclusive call do not appear. Activity calls are given as the source filed them. How the source made its calls, unless noted: active means hit-call score of the fitted dose curve at least 0.9, where 1 is the maximum; inconclusive means response in the unintended direction; inactive means score below 0.9.

Key:
[1] = biological target: Retinoic acid receptor alpha (Homo sapiens) (UniProt P10276); assay: ATG_DR5_RAR_CIS: Attagene CIS-FACTORIAL HepG2 Assay for human Retinoic Acid Receptor Alpha (RARE), DR5 submotif (AID 2282934; active means hit-call score of the fitted dose curve at least 0.9, where 1 is the maximum; inactive means score below 0.9); details: HepG2 Attagene cis-factorial RARE DR5 reporter, mRNA; actives raise or lower the signal
Procedure, shortened: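 HepG2 cells transiently transfected with multiplexed reporter units; DR5 cis-element drives reporter through endogenous transcription factors. After 24 h dosing, reporter mRNA quantified by RT-PCR, fluorescent labeling, HpaI digestion and capillary electrophoresis; bidirectional fitting versus DMSO.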

[2] = biological target: Hepatocyte nuclear factor 3-beta (Homo sapiens) (UniProt Q9Y261); assay: ATG_FoxA2_CIS: Attagene CIS-FACTORIAL HepG2 Assay for human Forkhead box A2 (FOXA2) (AID 2282942; active means hit-call score of the fitted dose curve at least 0.9, where 1 is the maximum; inactive means score below 0.9); details: HepG2 cis-reporter transcription factor activity, 24 h; actives raise or lower the signal
Procedure, shortened: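 HepG2 cells transiently transfected with multiple cis-regulated reporter transcription units, dosed for 24 h. Reporter mRNA measured by RT-PCR, 6-FAM labelling, HpaI digestion and capillary electrophoresis; bidirectional fitting against DMSO baseline.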

[3] = ATG_GLI_CIS: Attagene CIS-FACTORIAL HepG2 Assay for human Zinc Finger Protein GLI1 (AID 2282945; active means hit-call score of the fitted dose curve at least 0.9, where 1 is the maximum; inactive means score below 0.9); details: HepG2, Attagene cis-factorial reporter mRNA, GLI element; actives raise or lower the signal
Procedure, shortened: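 Transiently transfected HepG2 cells report endogenous transcription factor activity via cis-element-driven reporter units. After 24 h compound exposure, reporter mRNA was measured by RT-PCR with capillary electrophoresis; bidirectional fitting against DMSO baseline.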

[4] = ATG_GRE_CIS: Attagene CIS-FACTORIAL HepG2 Assay for human Glucocorticoid Response Elements (GRE) (AID 2282947; active means hit-call score of the fitted dose curve at least 0.9, where 1 is the maximum; inactive means score below 0.9); details: HepG2 GRE cis-reporter, Attagene multiplex mRNA; actives raise or lower the signal
Procedure, shortened: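 Read-out: fluorescent reporter-transcript fragments separated by capillary electrophoresis after RT-PCR. Transiently transfected HepG2 cells carrying cis-element-driven reporter units were dosed for 24 h; gain or loss of signal fitted against DMSO control.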

[5] = ATG_M_32_CIS: Attagene CIS-FACTORIAL HepG2 Assay for M32 Transcription Factor (Internal Marker) (AID 2282949; active means hit-call score of the fitted dose curve at least 0.9, where 1 is the maximum; inactive means score below 0.9;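 further: background control marker of the multiplexed CIS panel rather than a real target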); details: HepG2 Attagene cis-factorial M32 reporter, mRNA; actives raise or lower the signal
Procedure, shortened: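 Transient MRTU transfection of HepG2; 24 h compound treatment; TriZol RNA, oligo(dT) RT, reporter PCR, 6-FAM primer extension, HpaI cut, CE. Gain/loss of signal vs DMSO.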

[6] = ATG_PBREM_CIS: Attagene CIS-FACTORIAL HepG2 Assay for human Phenobarbital-responsive Enhancer Module (PBREM) (AID 2282955; active means hit-call score of the fitted dose curve at least 0.9, where 1 is the maximum; inactive means score below 0.9); details: HepG2 PBREM cis-reporter, Attagene multiplexed transcription; actives raise or lower the signal
Procedure, shortened: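 HepG2 cells transiently transfected with multiple cis-regulated reporter transcription units; endogenous factor activity at the PBREM element measured as reporter mRNA 24 h after dosing, via RT-PCR and capillary electrophoresis of fluorescent fragments; bidirectional fitting versus DMSO.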

[7] = ATG_RORE_CIS: Attagene CIS-FACTORIAL HepG2 Assay for human RAR-related Orphan Receptor Element (RORE) (AID 2282959; active means hit-call score of the fitted dose curve at least 0.9, where 1 is the maximum; inactive means score below 0.9); details: HepG2 Attagene cis-factorial RORE reporter, mRNA; actives raise or lower the signal
Procedure, shortened: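 HepG2 cells transiently transfected with multiple cis-element reporter transcription units, exposed to chemical for 24 h. Reporter mRNA quantified by RT-PCR, 6-FAM primer-extension labeling, HpaI digestion and capillary electrophoresis; bidirectional fit versus DMSO baseline.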

[8] = biological target: Hepatocyte nuclear factor 4-alpha (Homo sapiens) (UniProt P41235); assay: ATG_HNF4a_TRANS: Attagene TRANS-FACTORIAL HepG2 Assay for human Hepatocyte Nuclear Factor 4 alpha (HNF4a) (AID 2282982); details: HepG2 HNF4a transactivation reporter, mRNA readout
Procedure, shortened: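 Transient MRTU transfection of HepG2, 24 h dosing. Readout: reporter mRNA via RT-PCR + capillary electrophoresis, fluorescence; activity fit upward relative to DMSO control.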

[9] = ATG_M_32_TRANS: Attagene TRANS-FACTORIAL HepG2 Assay for M32 Transcription Factor (Internal Marker) (AID 2282984); details: HepG2 Attagene TRANS M32 internal marker reporter;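 further: transcript level of a background control reporter unit measured by RT-PCR and capillary electrophoresis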
Procedure, shortened: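 Read-out: fluorescent reporter cDNA fragments resolved by capillary electrophoresis after RT-PCR of total RNA. Transfected HepG2 cells were exposed to chemical for 24 h. Activity scored in the positive direction relative to DMSO.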

[10] = biological target: Nuclear respiratory factor 1 (Homo sapiens) (UniProt Q16656); assay: ATG_NRF1_CIS: Attagene CIS-FACTORIAL HepG2 Assay for human Nuclear Respiratory Factor 1 (NRF1) Orphan Gene (AID 2282987; active means hit-call score of the fitted dose curve at least 0.9, where 1 is the maximum; inactive means score below 0.9); details: HepG2 NRF1 cis-element reporter, Attagene multiplex; actives raise or lower the signal
Procedure, shortened: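 HepG2 cells transiently transfected with multiple reporter transcription units under cis-regulatory promoter control, so endogenous transcription-factor activity is read. After 24 h compound exposure, reporter mRNA quantified by RT-PCR, fluorescent labelling, HpaI digestion and capillary electrophoresis; bidirectional fitting versus DMSO.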

[11] = ATG_NF_kB_CIS: Attagene CIS-FACTORIAL HepG2 Assay for human Nuclear Factor Kappa B (NF-kB) (AID 2282991; active means hit-call score of the fitted dose curve at least 0.9, where 1 is the maximum; inactive means score below 0.9); details: HepG2 Attagene cis-factorial NF-kB reporter mRNA; actives raise or lower the signal
Procedure, shortened: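 HepG2 cells transiently transfected with multiplexed cis-element reporter units measuring endogenous transcription factor activity; reporter mRNA read 24 h after dosing by RT-PCR, fluorescent labelling, HpaI digestion and capillary electrophoresis. Bidirectional fit against DMSO baseline.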

[12] = biological target: Retinoic acid receptor RXR-alpha (Homo sapiens) (UniProt P19793); assay: ATG_RXRa_TRANS: Attagene TRANS-FACTORIAL HepG2 Assay for human Retinoid X Receptor alpha (RXRa) (AID 2283012)
Procedure, shortened: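 Read-out: fluorescent reporter-transcript fragments quantified by capillary electrophoresis after RT-PCR. Transiently transfected HepG2 cells carrying GAL4-UAS reporters and NR-GAL4 chimeras were exposed to chemical for 24 h; activity scored as increase over DMSO.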

[13] = biological target: human Retinoid X Receptor beta (RXRb), RXRB (gene 6257) (UniProt P28702); assay: ATG_RXRb_TRANS: Attagene TRANS-FACTORIAL HepG2 Assay for human Retinoid X Receptor beta (RXRb) (AID 2283013)
Procedure, shortened: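 Read-out: reporter mRNA induction via RT-PCR plus capillary electrophoresis fluorescence, analysed as signal increase relative to DMSO. Cells were human HepG2, transiently transfected with GAL4-UAS reporter constructs and chimeric receptor-Gal4 fusions, dosed for 24 h.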

[14] = TOX21_p53_BLA_p2_viability: Viability Assessment in the Tox21 HCT-116 p53 Agonism Beta-lactamase Assay, Phase 2 (AID 2283591);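 further: compound exposure lasted 16 h at 37 °C; actives lower the ATP signal meaning cytotoxicity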
Procedure, shortened: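 HCT116 p53-bla cells, 4000/well, dosed after 5 h plating (217-fold dilution of DMSO stocks) and incubated 16 h at 37C. Viability taken as cellular ATP by CellTiter-Glo luminescence after 30 min RT; signal loss marks cytotoxicity.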

[15] = biological target: Cellular tumor antigen p53 (Homo sapiens) (UniProt P04637); assay: TOX21_p53_BLA_p3_ratio: Tox21 HCT-116 p53 Agonism Beta-lactamase Assay, Ratio, Phase 3 (AID 2283596)
Procedure, shortened: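 Cells were seeded at 4000/well, rested 5 h at 37C, then dosed with DMSO compound solutions (217-fold dilution) for 16 h. CCF4-AM substrate was loaded for 2 h at room temperature, and the 460/530 nm emission ratio was fitted for gain of signal versus DMSO.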

[16] = biological target: Cellular tumor antigen p53 (Homo sapiens) (UniProt P04637); assay: TOX21_p53_BLA_p5_ratio: Tox21 HCT-116 p53 Agonism Beta-lactamase Assay, Ratio, Phase 5 (AID 2283599)
Procedure, shortened: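 HCT-116 p53-bla cells (4000/well) plated 5 h, dosed with compound (217-fold DMSO dilution) for 16 h at 37 C; CCF4-AM substrate 2 h at room temperature. Activity is the 460/530 nm emission ratio (405 nm excitation), fitted in gain-of-signal direction versus DMSO.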

[17] = TOX21_p53_BLA_p5_viability: Viability Assessment in the Tox21 HCT-116 p53 Agonism Beta-lactamase Assay, Phase 5 (AID 2283600)
Procedure, shortened: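 Viability is taken from cellular ATP content, measured by luciferase luminescence in the same wells after the beta-lactamase ratio read. Cells are seeded at 4000 per well and exposed to DMSO-dissolved compounds, diluted 217-fold, for 16 h.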

[18] = biological target: Cellular tumor antigen p53 (Homo sapiens) (UniProt P04637); assay: TOX21_p53_BLA_p4_ratio: Tox21 HCT-116 p53 Agonism Beta-lactamase Assay, Ratio, Phase 4 (AID 2283601)
Procedure, shortened: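 HCT-116 p53 beta-lactamase reporter cells (4000/well) preincubated 5 h, then compound (217-fold dilution of DMSO stock) for 16 h at 37C. CCF4-AM substrate added 2 h at room temperature; 460/530 nm emission ratio fitted upward versus DMSO.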

[19] = biological target: human Peroxisome Proliferator-activated Receptor alpha (PPARa), PPARA (gene 5465) (UniProt Q07869); assay: ATG_PPARa_TRANS: Attagene TRANS-FACTORIAL HepG2 Assay for human Peroxisome Proliferator-activated Receptor alpha (PPARa) (AID 2283001);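 on AC50: potency for gain of reporter signal over DMSO so agonist or activator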
Procedure, shortened: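 Transient HepG2 transfection, GAL4-UAS reporters, NR-Gal4 chimeras; 24 h compound exposure. Readout: reporter transcripts by RT-PCR, 6-FAM primer extension, HpaI digest, capillary electrophoresis. Positive direction vs DMSO baseline.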

[20] = ATG_MRE_CIS: Attagene CIS-FACTORIAL HepG2 Assay for human Metal Responsive Element (MRE) (AID 2282954; active means hit-call score of the fitted dose curve at least 0.9, where 1 is the maximum; inactive means score below 0.9); details: HepG2 MRE cis-reporter transcription, Attagene multiplex; actives raise or lower the signal
Procedure, shortened: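 RT-PCR/capillary electrophoresis readout of reporter mRNA, 24 h post-dosing, in HepG2 cells transfected with multiplexed cis-regulated reporter constructs. Gain or loss of signal fitted bidirectionally against DMSO baseline.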

Measured: AC50

Retinoic acid receptor RXR-alpha (Homo sapiens), sequence (P19793 whole entry, looked up, the tested form may be a part): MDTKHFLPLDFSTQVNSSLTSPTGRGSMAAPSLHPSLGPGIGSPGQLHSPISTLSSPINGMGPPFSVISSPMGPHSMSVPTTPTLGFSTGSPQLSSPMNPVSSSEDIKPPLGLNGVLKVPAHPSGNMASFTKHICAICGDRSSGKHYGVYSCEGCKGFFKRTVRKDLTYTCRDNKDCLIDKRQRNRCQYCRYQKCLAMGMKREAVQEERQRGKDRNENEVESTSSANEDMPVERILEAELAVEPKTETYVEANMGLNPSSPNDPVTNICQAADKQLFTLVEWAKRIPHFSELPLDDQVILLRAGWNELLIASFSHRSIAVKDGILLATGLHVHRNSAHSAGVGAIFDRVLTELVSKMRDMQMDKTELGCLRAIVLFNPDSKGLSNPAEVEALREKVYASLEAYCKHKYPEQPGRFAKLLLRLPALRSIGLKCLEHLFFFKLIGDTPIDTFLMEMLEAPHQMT
Cellular tumor antigen p53 (Homo sapiens), sequence (P04637 whole entry, looked up): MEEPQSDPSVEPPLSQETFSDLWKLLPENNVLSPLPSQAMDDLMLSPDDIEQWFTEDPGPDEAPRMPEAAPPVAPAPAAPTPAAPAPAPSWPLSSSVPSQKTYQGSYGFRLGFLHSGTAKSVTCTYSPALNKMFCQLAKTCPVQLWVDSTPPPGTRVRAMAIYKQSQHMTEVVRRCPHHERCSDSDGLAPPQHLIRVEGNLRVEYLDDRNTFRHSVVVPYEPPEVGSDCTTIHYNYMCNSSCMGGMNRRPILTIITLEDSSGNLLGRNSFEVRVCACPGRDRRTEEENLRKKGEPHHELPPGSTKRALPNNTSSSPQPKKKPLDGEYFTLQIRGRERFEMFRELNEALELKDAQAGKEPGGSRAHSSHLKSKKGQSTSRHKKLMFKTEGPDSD
Hepatocyte nuclear factor 3-beta (Homo sapiens), sequence (Q9Y261 whole entry, looked up): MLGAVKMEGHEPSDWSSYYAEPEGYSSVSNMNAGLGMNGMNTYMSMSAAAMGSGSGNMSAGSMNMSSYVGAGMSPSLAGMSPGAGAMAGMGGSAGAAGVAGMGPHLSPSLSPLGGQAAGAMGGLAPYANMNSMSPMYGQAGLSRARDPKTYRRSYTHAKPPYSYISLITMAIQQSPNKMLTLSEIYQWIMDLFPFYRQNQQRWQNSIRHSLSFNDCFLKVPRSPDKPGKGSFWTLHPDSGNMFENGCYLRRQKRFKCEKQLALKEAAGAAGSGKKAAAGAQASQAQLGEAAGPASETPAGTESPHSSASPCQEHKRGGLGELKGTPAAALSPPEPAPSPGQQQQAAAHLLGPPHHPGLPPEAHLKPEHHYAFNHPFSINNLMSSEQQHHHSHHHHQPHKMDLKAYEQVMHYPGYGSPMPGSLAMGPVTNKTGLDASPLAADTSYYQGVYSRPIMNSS
human Retinoid X Receptor beta (RXRb), RXRB (gene 6257), sequence (P28702 whole entry, looked up, the tested form may be a part): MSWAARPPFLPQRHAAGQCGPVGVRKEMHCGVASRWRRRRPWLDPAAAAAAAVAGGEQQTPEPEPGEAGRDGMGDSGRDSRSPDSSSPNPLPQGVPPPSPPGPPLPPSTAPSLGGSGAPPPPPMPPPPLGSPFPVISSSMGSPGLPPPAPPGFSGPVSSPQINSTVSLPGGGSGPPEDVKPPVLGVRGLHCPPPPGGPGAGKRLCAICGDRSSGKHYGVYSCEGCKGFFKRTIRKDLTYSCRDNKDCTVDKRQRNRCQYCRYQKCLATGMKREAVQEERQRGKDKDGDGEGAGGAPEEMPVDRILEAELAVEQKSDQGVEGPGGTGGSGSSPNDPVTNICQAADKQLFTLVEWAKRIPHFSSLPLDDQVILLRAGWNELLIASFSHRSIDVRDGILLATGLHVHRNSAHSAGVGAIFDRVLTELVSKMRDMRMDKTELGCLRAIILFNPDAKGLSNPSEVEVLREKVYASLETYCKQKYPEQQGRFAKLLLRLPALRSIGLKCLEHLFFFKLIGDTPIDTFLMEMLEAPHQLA
Nuclear respiratory factor 1 (Homo sapiens), sequence (Q16656 whole entry, looked up): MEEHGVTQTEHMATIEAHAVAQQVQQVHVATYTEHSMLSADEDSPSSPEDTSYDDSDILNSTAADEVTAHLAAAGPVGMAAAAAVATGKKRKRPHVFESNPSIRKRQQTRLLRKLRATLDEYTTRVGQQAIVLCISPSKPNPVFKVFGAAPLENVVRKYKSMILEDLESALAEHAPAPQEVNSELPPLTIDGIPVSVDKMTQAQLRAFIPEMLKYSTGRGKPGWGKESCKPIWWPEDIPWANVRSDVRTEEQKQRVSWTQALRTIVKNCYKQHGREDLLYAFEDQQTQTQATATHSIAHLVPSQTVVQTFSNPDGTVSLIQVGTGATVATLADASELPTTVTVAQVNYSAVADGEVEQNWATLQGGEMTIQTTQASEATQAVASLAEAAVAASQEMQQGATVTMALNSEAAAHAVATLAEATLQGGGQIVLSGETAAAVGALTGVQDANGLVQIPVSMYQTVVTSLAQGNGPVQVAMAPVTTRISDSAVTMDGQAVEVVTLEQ
Retinoic acid receptor alpha (Homo sapiens), sequence (P10276 whole entry, looked up): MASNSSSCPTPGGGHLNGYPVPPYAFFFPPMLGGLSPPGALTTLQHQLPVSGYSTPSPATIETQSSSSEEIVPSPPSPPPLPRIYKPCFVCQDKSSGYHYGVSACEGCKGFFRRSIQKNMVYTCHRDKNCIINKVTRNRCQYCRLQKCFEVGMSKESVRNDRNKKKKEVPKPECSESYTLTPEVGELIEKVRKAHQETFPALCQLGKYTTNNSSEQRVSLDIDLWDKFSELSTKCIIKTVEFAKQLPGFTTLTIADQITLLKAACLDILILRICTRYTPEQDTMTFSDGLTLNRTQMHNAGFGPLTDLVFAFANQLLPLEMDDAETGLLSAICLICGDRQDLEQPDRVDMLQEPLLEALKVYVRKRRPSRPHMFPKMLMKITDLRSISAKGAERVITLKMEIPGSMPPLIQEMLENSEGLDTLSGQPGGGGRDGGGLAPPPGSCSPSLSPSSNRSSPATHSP
human Peroxisome Proliferator-activated Receptor alpha (PPARa), PPARA (gene 5465), sequence (Q07869 whole entry, looked up, the tested form may be a part): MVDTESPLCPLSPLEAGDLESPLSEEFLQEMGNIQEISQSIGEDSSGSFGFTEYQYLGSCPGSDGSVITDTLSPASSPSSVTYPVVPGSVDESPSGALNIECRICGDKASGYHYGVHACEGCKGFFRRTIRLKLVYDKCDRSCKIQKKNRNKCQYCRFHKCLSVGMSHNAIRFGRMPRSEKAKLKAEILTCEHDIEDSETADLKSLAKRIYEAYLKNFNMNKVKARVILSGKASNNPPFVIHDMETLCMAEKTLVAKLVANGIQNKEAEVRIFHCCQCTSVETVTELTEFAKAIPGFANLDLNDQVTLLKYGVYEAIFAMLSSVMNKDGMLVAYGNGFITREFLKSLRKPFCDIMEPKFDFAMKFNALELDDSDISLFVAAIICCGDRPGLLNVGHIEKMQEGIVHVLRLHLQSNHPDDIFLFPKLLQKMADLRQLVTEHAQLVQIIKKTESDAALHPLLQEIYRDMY
Hepatocyte nuclear factor 4-alpha (Homo sapiens), sequence (P41235 whole entry, looked up): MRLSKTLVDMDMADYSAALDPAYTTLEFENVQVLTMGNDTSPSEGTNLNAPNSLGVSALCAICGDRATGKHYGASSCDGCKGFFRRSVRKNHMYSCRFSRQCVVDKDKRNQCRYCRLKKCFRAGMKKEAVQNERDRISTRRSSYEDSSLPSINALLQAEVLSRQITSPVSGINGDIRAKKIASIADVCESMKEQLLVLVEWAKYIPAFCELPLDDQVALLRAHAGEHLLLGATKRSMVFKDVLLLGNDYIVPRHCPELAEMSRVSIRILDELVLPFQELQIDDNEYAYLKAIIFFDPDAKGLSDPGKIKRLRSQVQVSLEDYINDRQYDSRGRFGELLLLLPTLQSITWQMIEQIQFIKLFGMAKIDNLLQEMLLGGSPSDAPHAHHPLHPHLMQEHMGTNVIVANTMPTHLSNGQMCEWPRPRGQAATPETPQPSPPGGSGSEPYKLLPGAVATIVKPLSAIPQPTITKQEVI

c1cc(N(CC2CO2)CC2CO2)ccc1Cc1ccc(N(CC2CO2)CC2CO2)cc1 (configuration not stated)
active: [3] 26.4 µM | [15] 81.6 µM | [16] 55.4 µM | [18] 33.1 µM
not listed: [19] | [20]
inactive: all other assays above

CCOC(=O)c1ccccc1
inactive: [2] | [5] | [7] | [9] | [10] | [19] | [12] | [14] | [15] | [16]
active: [4] 61.9 µM

O=C(CC(C(=O)OC1CCCCC1)S(=O)(=O)O)OC1CCCCC1 (configuration not stated)
active: [19] 35.1 µM
not listed: [2] | [10] | [12]
inactive: all other assays above

Oc1ccc(Oc2ccccc2)cc1
active: [20] 79 µM | [13] 59.2 µM
not listed: [4] | [8] | [9] | [17]
inactive: all other assays above
